Here are results for 9 molecules from the supplement of paper PMC10105736.

Common to all, as to assay: MAPPIT interaction score (arbitrary units); higher = stronger binary interaction signal, active = hit call of the paper
Test [1] deals with RIC-3. The note with it: MAPPIT configuration: N-C; pair source set: screen_3.
Test [2] has as its target Sod3. To be noted: MAPPIT configuration: N-C; pair source set: screen_4.
In test [3] the target is Rgk3. The note with it: MAPPIT configuration: N-N; pair source set: Curagen_low_conf.
Test [4] addresses RPA2. The note with it: MAPPIT configuration: N-N; pair source set: Finley_Y2H.
In test [5] the target is ScsbetaG. The note with it: MAPPIT configuration: N-N; pair source set: Finley_Y2H.
Test [6] deals with ReepB. The note with it: MAPPIT configuration: N-N.
Test [7] addresses RFeSP. The note with it: MAPPIT configuration: N-N; pair source set: RRS.
Test [8] has as its target Rab26. To be noted: MAPPIT configuration: N-N; pair source set: Lit-BS-16.
The target of test [9] is Rbp1. To be noted: MAPPIT configuration: N-N; pair source set: Finley_Y2H.
The target in test [10] is RpL12. The note with it: MAPPIT configuration: N-N; pair source set: Lit-BS-16.

A number with no mark means an inactive call.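 The calls were made as follows: active = MAPPIT score above the 99th percentile of random reference set scores in the same batch; inactive = at or below it.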
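Also: HEK293T cells with Epo stimulation, STAT-responsive firefly luciferase reporter, fold induction versus unstimulated cells divided by the larger fold induction of two negative controls lacking either bait or prey.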

B1: Nplp2 (protein)
chain: MAKLAICILVFALFALALSARVPREESNPAQEFLTKAQGDFNEFIEKLKALDAKKVEGLFKDGLNTVQEGLQKLNETFLQAPAAST
Turning to B1, the MAPPIT interaction score in [1] is 0.0485; in test [2] it was 2.23.

B2: eEF1gamma (protein)
chain: MVKGTLYTYPENFRAYKALIAAQYSGAQVKVADNFKFGETNKSAEFLKKFPGGKVPAFETAEGQYLSESNAIAYLLANEQLRGGKCPFVQAQVQQWISFADNEIVPASCAWVFPLLGILPQQKNSTAKQEAEAVLQQLNQKLQDATFLAGERITLADIVVFSSLLHLYEYVLEPSVRSAFGNVNRWFVTILNQKQVQAVVKDYKLCEKALVFDPKKYAEFQAKTGAAKPQQQAQQQKQEKKPKEKKEAPKKAAEPAEELDAADEALAAEPKSKDPFDALPKGTFNFDDFKRVYSNEDEAKSIPYFFDKFDAENYSIWFGEYKYNEELSKVFMSCNLITGMFQRLDKMRKAAFASVCLFGEDGNSTISGIWVWRGQDLAFTLSPDWQIDYEVYDWKKLDAKSEETKKLVTQYFSWSGTDKDGRKFNQGKIFK
As to B2, the MAPPIT interaction score in test [3] was -0.0165.

B3: Lip3 (protein)
chain: MTRGALKVTILLVGLGLVLAGSRPISDCGERIEDDGYPMERHEVVTSDNYILTMHRIPYSPKTGESSNRPVAFLMHGMLSSSSDWVLMGPERSLAYMLADAGYDVWMGNARGNTYSKAHKYWPTYWQIFWNFSWNEIGMYDVPAMIDYVLAKTGQQQVQYVGHSQGTTVYLVMVSERPEYNDKIKSAHLLGPAAYMGNMKSPLTRAFAPILGQPNAIVEVCGSMEFMPSNKFKQDLGIEMCQATSPYADMCANEIFLIGGYDTEQLDYELLEHIKATSPAGASVNQNLHFCQEYNSGKFRKFDYTALRNPYEYGSYFPPDYKLKNAKAPVLLYYGANDWMCDVSDVRKLRDELPNMALDYLVPFEKWAHLDFIWGTEARKYVYDEVLKQMQSYE
As to B3, the MAPPIT interaction score in [4] is 0.346; in test [5], 1.35.

B4: wol (protein)
chain: MWTCLCQLCFYLLSTLAVAALSIAALVLYKTKPYPNIKRHKDEETFLDPHTIKTVTFPSLEDSPSLELSVIVPAYNEEQRLPSMLDECLAFLEQKSAGTPNFTYEVIVVSDGSQDATVSVALGYSKKHGAEKVRVLELIENRGKGGAVRMGMLSARGRNLLFADADGATKFPDYDKLEVALKQLAPEWRDDGIAIGSRAHLENDAIATRSFFRTILMHGFHFLVWLFAVRSIRDTQCGFKLFTRTTARKLFTSLHVERWAFDVELLYLAENLKLPMSEVAVRWTEIDGSKLTPFWSWLQMGRDLFMIWVRYLVGAWRIASIQKKEK
On to B4, for which the MAPPIT interaction score in test [6] (pair source set: Lit-BS-16) is 0.541.

B5: E(spl)m4-BFM (protein)
chain: MCQNKINTNNTMTIKSNKKLSYSVKKLLQKIFKQQQRVEEEQNLKNALKANSLESLESMENSRNADLESASICASLESCENEANERLSQSCEIEDYDFEQLPTVPVHFVRTAHGTFFWTAVSDLPADNDLVEPLYCSTSNAIAIPQDRWVQA
Consider B5, for which the MAPPIT interaction score in test [7] was 0.268.

B6: Pdf (protein)
chain: MARYTYLVALVLLAICCQWGYCGAMAMPDEERYVRKEYNRDLLDWFNNVGVGQFSPGQVATLCRYPLILENSLGPSVPIRKRNSELINSLLSLPKNMNDAGK
As to B6, the MAPPIT interaction score in [6] (pair source set: Finley_Y2H) was 2.66.

B7: Phb1 (protein)
chain: MAAQFFNRIGQMGLGVAVLGGVVNSALYNVEGGHRAVIFDRFTGIKENVVGEGTHFFIPWVQRPIIFDIRSQPRNVPVITGSKDLQNVNITLRILYRPIPDQLPKIYTILGQDYDERVLPSIAPEVLKAVVAQFDAGELITQREMVSQRVSQELTVRAKQFGFILDDISLTHLTFGREFTLAVEMKQVAQQEAEKARFVVEKAEQQKLASIISAEGDAEAAGLLAKSFGEAGDGLVELRRIEAAEDIAYQLSRSRGVAYLPSGQSTLLNLPSTIAQ
Regarding B7, the MAPPIT interaction score in [8] was 0.345.

B8: Rsf1 (protein)
chain: MGDQRGTRVYVGNLTDKVKKDDLEGEFTKYGKLNSVWIAFNPPGFAFVEFEHRDDAEKACDILNGSELLGSQLRVEISKGRPRQGRRGGPMDRGGRRGDFGRHSITSGGSGGGGFRQRGSSGSSSRHTERGYSSGRSGASSYNGREGGGSGFNRREVYGGGRDSSRYSSGSSASYGRTGGQSAGRFRSRSPVGNHRF
Take B8: the MAPPIT interaction score in test [9] is 0.372.

B9: Lap1 (protein)
chain: MPLLSKCFPCFKFKREEVIDKLDYSNTPLTDFPEVWQHERTLEELYLSTTRLQALPPQLFYCQGLRVLHVNSNNLESIPQAIGSLRQLQHLDLNRNLIVNVPEEIKSCKHLTHLDLSCNSLQRLPDAITSLISLQELLLNETYLEFLPANFGRLVNLRILELRLNNLMTLPKSMVRLINLQRLDIGGNEFTELPEVVGELKSLRELWIDFNQIRRVSANIGKLRDLQHFEANGNLLDTLPSELSNWRNVEVLSICSNSLEAFPFSVGMLKSLVTFKCESNGLTELPDSISYLEQLEELVLSHNKLIRLPSTIGMLRSLRFLFADDNQLRQLPDELCSCQQLSVLSVANNQLSALPQNIGNLSKMKVLNVVNNYINALPVSMLNLVNLTSMWLSDNQSQPLVPLQYLDASTKTQLTCFMLPQVTFKMNSIQAQQQAQEQYEFVYANQQQPHASPSRRICFAEEATILSNAKAQPAPNYPSFVAAPPTPTPDQMAGSVRLMRSPTPYPKELRQMSKYVRQAQAATSSANASEVREARVVTNGQIHCDSNNANQDVVDQATTSAIYGIAPETTHIYGVYQQPQQMAHPVPTQEYYGLPLVNYEAHYQQLYVEANTPLPTTHLNGDQDYELQPLQQQPMQQQALPTPRLEPPPYHIARVYTKKTPEDLNLYESMRQRKQQQQLQEQTIYQDALNSNSNFKTTAIGAQDVEESVDQLDYQNNISNNLEPNPEEEDQELDDTMSQHSLNSTATNNTSKASHKKSTWIFGVHKNPTVKQVTLKWENSIGFDIAELLNQVGIFVSSITPNTNAARLLNLNDKLLEIDGYDLTNANLSDAKRVLLNCGTVMNIMLSRK
For the molecule B9, in test [10], the MAPPIT interaction score was -0.0144.
